# Bioassay records deposited in PubChem BioAssay by several laboratories.
# Anthrax LF prot: inhibitors of Bacillus anthracis lethal factor protease; P15917; multiplex microsphere protease cleavage assay, LF; inhibition, % at 10 µM; 0.12% of 360,000 active; AID 588501; further: plate controls were buffer without enzyme for full effect and enzyme alone for no effect
# Target sequence (P15917 whole entry, looked up): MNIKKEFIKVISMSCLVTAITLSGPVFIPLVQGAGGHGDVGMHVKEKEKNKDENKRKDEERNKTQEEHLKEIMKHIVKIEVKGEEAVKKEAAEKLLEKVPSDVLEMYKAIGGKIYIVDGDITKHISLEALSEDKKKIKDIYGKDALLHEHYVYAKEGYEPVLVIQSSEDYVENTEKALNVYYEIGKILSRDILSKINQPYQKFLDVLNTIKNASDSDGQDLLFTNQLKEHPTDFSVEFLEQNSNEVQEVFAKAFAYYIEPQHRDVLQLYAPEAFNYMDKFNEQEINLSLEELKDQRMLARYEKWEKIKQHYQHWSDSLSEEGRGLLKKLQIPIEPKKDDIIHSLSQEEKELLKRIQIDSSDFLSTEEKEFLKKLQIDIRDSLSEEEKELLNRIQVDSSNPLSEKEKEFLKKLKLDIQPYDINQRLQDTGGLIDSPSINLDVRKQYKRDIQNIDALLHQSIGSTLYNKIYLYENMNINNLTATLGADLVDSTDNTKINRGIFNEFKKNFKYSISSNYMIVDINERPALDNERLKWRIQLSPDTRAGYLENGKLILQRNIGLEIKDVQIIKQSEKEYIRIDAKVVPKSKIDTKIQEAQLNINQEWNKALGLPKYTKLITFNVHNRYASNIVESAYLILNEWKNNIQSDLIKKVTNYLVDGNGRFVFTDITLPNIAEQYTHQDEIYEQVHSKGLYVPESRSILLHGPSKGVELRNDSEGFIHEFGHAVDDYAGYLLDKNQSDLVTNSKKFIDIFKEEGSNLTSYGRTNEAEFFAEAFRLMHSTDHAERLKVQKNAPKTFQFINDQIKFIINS
# SARS 3CLpro inh: SARS-CoV 3CLpro protease inhibition. recombinant SARS-CoV 3CLpro, quenched FRET peptide cleavage. AID 1706. 0.14% of 290,000 active. P0C6X7. inhibition, % at 6 µM; in the data active means inhibition above about 12%
# BoNT-F LC inh: inhibitors of Botulinum neurotoxin F light chain protease; Multiplex microsphere protease cleavage assay, flow cytometry; inhibition, % at 10 µM; 0.22% of 360,000 active; AID 588497; in the data active means inhibition above about 35%, passing the limit was not always enough; inconclusive means no clear call, values can overlap the other calls; further: plate controls were buffer without enzyme for full effect and enzyme alone for no effect
# BoNT A protease: inhibitors of Botulinum neurotoxin A light chain protease; multiplex microsphere protease substrate cleavage, flow cytometry; inhibition, % at 10 µM; AID 588499; 0.17% of 360,000 active; further: plate controls were buffer without enzyme for full effect and enzyme alone for no effect
# CCHFV vOTU inh: CCHFV vOTU protease inhibition; 0.55% of 370,000 active; inhibition, % at 11.5 µM; AID 651958; Pep-AMC fluorescence; in the data active means inhibition above about 30%; further: 0% = vehicle wells with enzyme and 100% = no enzyme wells
# Bead autofluor: flagged as autofluorescent in microsphere protease counterscreen; 3.1% of 360,000 active; compound autofluorescence counterscreen, microsphere flow cytometry; stronger effect = higher value; fluorescence intensity (test concentration not listed); in the data active means fluorescence intensity above about 16000; inconclusive means no clear call, values can overlap the other calls
# Numbers without * were called inactive; u = inconclusive; x = not tested or not shown. The list is not random: actives were taken first. Their share in the collection is about 3.9%. Unless noted, no stated cut-off is given here; in the data, active means inhibition above about 30%; inconclusive means no clear call, values can overlap the other calls; inactive means below that.
SMILES,Anthrax LF prot,SARS 3CLpro inh,BoNT-F LC inh,BoNT A protease,CCHFV vOTU inh,Bead autofluor
Cn1c(=O)oc2cc(S(=O)(=O)NCCC(=O)NC3CCCC3)ccc21,-4,4,3,1,-8,10749
Cc1ccc(S(=O)(=O)N2CCC(c3nc4ccccc4o3)CC2)s1,x,x,x,x,9,x
COc1ccc(/C=C/C(=O)c2ccc[nH]2)c(OC)c1OC,5,-4,18,4,16,4382
COC(=O)c1nn(-c2ccc(OC)cc2)c(=O)cc1Oc1ccccc1,-1,-3,3,2,-1,21753*
CCn1c(SCC(=O)c2ccc(-c3ccccc3)cc2)nnc1-c1ccccc1OC,x,x,x,x,10,x
O=C(NCCO)C1(c2ccc(Cl)cc2)CCCC1,-2,5,-2,-2,0,24150*
COc1ccc(OC)c(N(CC(=O)Nc2ccccc2C(=O)NCc2ccco2)S(C)(=O)=O)c1,-4,-1,2,-1,0,8017
COc1nc(-c2ccccc2)cc(-c2ccc(OC)c(OC)c2)n1,-1,2,-2,0,4,19447*
O=C(OCc1ccccc1)C1CCCN1C(=O)c1ccccc1[N+](=O)[O-] (stereo not given),-1,-3,1,u,-6,20292*
O=C(COC(=O)C1=COCCO1)NCc1ccc(Cl)cc1Cl,0,x,0,0,-12,2956
COc1ccc(CC(=O)Nc2c3c(nn2-c2ccccc2C)CS(=O)C3)cc1 (stereo not given),0,0,0,0,-3,20787*
CCN(CC)C(=O)c1ccc2c(=O)n(CCOC)c(=S)[nH]c2c1,-5,-1,3,u,1,20993*
CC(NC(=O)c1ccc(F)cc1)c1nc2ccccc2n1Cc1ccccc1F (stereo not given),0,-2,-10,-7,x,26278*
Cn1c(O)c(C2=c3ccccc3=NC2=O)sc1=Nc1ccc(Cl)cc1,0,2,2,3,4,19149*
O/N=C/C1=C(Cl)c2ccccc2CC1,-7,2,2,0,28,3384
Nc1c(C2=NCCO2)nnn1Cc1ccccc1,-9,-8,-9,-3,-9,17624*
CC1CCCC(C)N1C(=O)COC(=O)CSc1ccc(C(N)=O)cc1[N+](=O)[O-] (stereo not given),-18,x,-110,-64,6,21171*
CCN1CCN(C(=O)c2ccccc2N(Cc2ccccc2)S(C)(=O)=O)CC1,0,4,1,2,-5,21470*
CCOC(=O)CSc1nc2cc(C(=O)NCc3ccco3)ccc2c(=O)n1C1CCCCC1,-1,4,0,0,x,16581*
O=C(NC1CCN(C(=O)NCc2ccccc2)CC1)c1ccccc1,7,2,-16,0,14,3841
COc1ccc(CN2C(=O)C(=O)N(CC(N)=O)C2=O)cc1,5,-4,10,2,6,4262
COC(=O)CNC(=O)c1cccc(Cl)c1,-3,-4,-3,1,2,4407
Cc1ccc(C(=O)NN2C(=O)/C(=C/c3cn(C)c4ccccc34)SC2=S)cc1,26,7,23,43*,-18,2904
O=c1c2cc(N3CCOCC3)ccc2[nH]c(=S)n1CC1CCCO1 (stereo not given),-4,0,-10,-9,1,22212*
CN1CCN(c2ccc(NC(=O)COc3ccccc3)cc2Cl)CC1,0,4,-4,3,7,5927
SMILES,Anthrax LF prot,SARS 3CLpro inh,BoNT-F LC inh,BoNT A protease,CCHFV vOTU inh,Bead autofluor
CCOc1ccc(N(CC(=O)NCc2ccco2)S(=O)(=O)c2ccc(OC)c(OC)c2)cc1,-1,-2,6,-1,-8,3418
O=C1C(Nc2ccccc2)=C/C(=N/S(=O)(=O)c2cccs2)c2ccccc21,-11,5,11,1,x,7579
CN1CCC(NC(=S)NC2CC2)CC1,0,0,-2,-1,-8,4200
CCOc1ccc(NCC(=O)c2ccc(C)cc2)cc1,-5,1,-2,0,8,3231
COc1ccc2nc(NC(=O)CCN3C(=O)c4ccccc4C3=O)sc2c1,0,1,-3,u,22,16754*
CCOc1cc(/C=N/NC(=O)COc2cccc(C)c2)ccc1OC(=O)c1cccs1,-4,-5,-1,1,3,9078
CC1CCCCN1C(=O)c1ccc(C(=O)N2CCCCC2C)cc1 (stereo not given),0,-2,4,3,-2,21133*
Cn1c(CO)c(-c2ccccc2)c2cc([N+](=O)[O-])ccc21,3,2,9,1,13,3878
